Measured values reported in PubChem BioAssay (NCATS).
Results filed as inconclusive are left out. Activity calls are given as the source filed them. Calls come from the whole dose curve; as a rule, active = well fitted inhibition curve with a large enough effect; inconclusive = small, poorly fitted or top-dose-only effect; inactive = no such curve, though single readings can be large or run the other way.

The compounds below were run on Zika virus NS2B-NS3 protease (linked construct) (assay: Primary screen NINDS Rhodamine qHTS for Zika virus inhibitors (AID 1347160; note: nearly all actives have a fitted effect of over 55% in size)). Conditions: purified NS2B-NS3 protease, Rhodamine110 substrate fluorescence; series mostly up to 57.1 µM; activity change, negative = inhibition: at the top concentration.
How it was run: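 Purified NS2B-NS3 protease with the NS2B hydrophilic domain joined by a flexible linker (25 nM) in 10 mM Tris-HCl pH 8.0, 0.01% Tween 20, preincubated 15 min at RT with compound; Rhodamine110 peptide substrate 1.5 µM; fluorescence change over 15 min; 4-parameter Hill fit.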
% is set by controls: 0 for no effect and ±100 for the full control effect.

SMILES	outcome	activity change, negative = inhibition	Potency
CC1(C)CC[C@]2(C(=O)O)CC[C@]3(C)C(=CCC4[C@@]5(C)C[C@@H](O)[C@H](O)C(C)(C)C5CC[C@]43C)[C@@H]2[C@@H]1O (stereo partly specified)	inactive [at 33.1 µM]	–	–
c1nc(NC2CCCCCC2)c2cc(CNC[C@H]3CCCO3)sc2n1	–	31.3% (inactive)	–
O=C(/C=C/c1ccc(O)cc1)OC[C@H]1O[C@@H](OC(=O)/C=C/c2ccccc2)[C@H](O)[C@@H](O)[C@@H]1O	–	-8.33% [at 33.1 µM] (inactive)	–
C[C@]12CCC[C@](C)(C(=O)O)C1CCC13C=C(CO)C(CCC12)C3 (stereo partly specified)	–	29.7% [at 33.1 µM] (inactive)	–
CC1OC(O[C@H]2[C@@H](O)C[C@@]3(C)C([C@H](O)C[C@]4(C)C3CC=C3C5CC(C)(C)CC[C@]5(C(=O)OC5OC(CO)C(O)C(O)C5OC5OCC(OC6OCC(OC7OCC(O)C(O)C7O)C(O)C6O)C(OC6OCC(O)(CO)C6O)C5O)CC[C@]34C)[C@]2(C)CO)C(O)C(O)C1O (stereo partly specified)	–	-1.39% [at 10.7 µM] (inactive)	–
N[C@@H](CC(=O)N1CCn2c(nnc2C(F)(F)F)C1)Cc1[nH]nc2c(F)c(F)ccc12	–	36.9% (inactive)	–
CCn1c2ccccc2c2cc(CNC)ccc21	–	–	inactive
FC(F)(F)c1cc(C(F)(F)F)c2ccc3nc(-c4nnco4)cn3c2n1	inactive	–	–
CC(=O)OCC1=C[C@H](O)[C@@H]2C(C(=O)O)=CO[C@@H](O[C@@H]3O[C@H](CO)[C@@H](O)[C@H](O)[C@H]3O)[C@H]12	–	18.7% [at 33.1 µM] (inactive)	–
CC(C)=CCC[C@](C)(O[C@@H]1O[C@H](CO[C@@H]2OC[C@@H](O)[C@H](O)[C@H]2O)[C@@H](O)[C@H](O)[C@H]1O)[C@H]1CC[C@]2(C)[C@@H]1[C@H](O)C[C@@H]1[C@@]3(C)CC[C@H](O[C@@H]4O[C@H](CO)[C@@H](O)[C@H](O)[C@H]4O[C@@H]4O[C@H](CO)[C@@H](O)[C@H](O)[C@H]4O)C(C)(C)[C@@H]3CC[C@]12C	–	15.8% [at 33.1 µM] (inactive)	–
CC1(CO)CC2C(O)C(=O)C3(CO)CC3(C)C2C1 (stereo unspecified)	–	-0.333% (inactive)	–
CC1[C@@H](O)[C@@H](O)C2[C@]3(C)C(C[C@H]4OC(=O)[C@H](O)[C@]1(O)[C@@]24C)C(C)(O)C[C@H](O)[C@H]3O (stereo partly specified)	–	25.6% [at 33.1 µM] (inactive)	–
CN(C)C/C=C/C(=O)Nc1ccc(C(=O)Nc2cccc(Nc3ncc(Cl)c(-c4c[nH]c5ccccc45)n3)c2)cc1	inactive	–	–
COC1CC(OC2CCC3(C)C(=CCC4C3CCC3(C)C(C(C)O)CCC43O)C2)OC(C)C1OC1OC(C)C(OC2OC(COC3OC(COC4OC(CO)C(O)C(O)C4O)C(O)C(O)C3O)C(O)C(O)C2O)C(OC)C1O (stereo unspecified)	–	11.3% [at 15.1 µM] (inactive)	–
N#Cc1ccc2[nH]c(O)c(-c3ccc(CN4CCOCC4)cn3)c2c1	–	–	inactive
CC1CCC2C(C(=O)O)=CC3C(O)C(C)(C)CC123 (stereo unspecified)	–	-12.3% (inactive)	–
